p47phox inh = inhibitors of human p47phox binding; p47phox/p22phox peptide binding, fluorescence polarization, 2 h; inhibition, % at 24.7 µM; 0.53% of 220,000 active; AID 1274; P14598;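 active = inhibition above about 30%, limit read from the data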
Target sequence (P14598 whole entry, looked up): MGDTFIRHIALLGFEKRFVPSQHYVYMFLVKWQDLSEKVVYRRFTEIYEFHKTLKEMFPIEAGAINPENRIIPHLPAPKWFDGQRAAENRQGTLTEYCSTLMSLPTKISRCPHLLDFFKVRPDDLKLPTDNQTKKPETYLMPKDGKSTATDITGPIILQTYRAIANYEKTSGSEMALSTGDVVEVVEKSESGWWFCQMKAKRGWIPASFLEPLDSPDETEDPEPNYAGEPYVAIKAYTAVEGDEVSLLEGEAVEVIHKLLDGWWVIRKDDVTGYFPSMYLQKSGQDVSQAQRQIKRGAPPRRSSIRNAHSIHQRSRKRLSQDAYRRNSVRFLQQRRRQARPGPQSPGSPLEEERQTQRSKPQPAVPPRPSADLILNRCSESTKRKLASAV
dFosB act = mouse delta FosB homodimer activation; activation, % at 25 µM; 0.99% of 340,000 active; AID 493131; purified delta FosB, TAMRA-CDK5 oligo fluorescence polarization; percent of positive-control signal above neutral wells;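 active = mean activation above about 17%, with every replicate also reaching it, limit read from the data, passing the limit was not always enough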
14-3-3 Bad PPI = disrupts binding of bovine 14-3-3 zeta to phospho-Bad peptide; 0.71% of 220,000 active; TR-FRET 14-3-3zeta/Dy647-pBad peptide displacement, 1 h; inhibition, % at 21.7 µM;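 active = inhibition above about 70%, limit read from the data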
Target sequence (P63103 whole entry, looked up): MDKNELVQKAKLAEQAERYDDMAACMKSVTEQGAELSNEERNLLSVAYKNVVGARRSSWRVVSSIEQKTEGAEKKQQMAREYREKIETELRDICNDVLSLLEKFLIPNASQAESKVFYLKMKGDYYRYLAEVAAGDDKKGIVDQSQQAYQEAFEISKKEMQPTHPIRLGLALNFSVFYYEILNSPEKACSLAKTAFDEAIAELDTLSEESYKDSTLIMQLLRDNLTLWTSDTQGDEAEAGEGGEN
HMGR II inh = inhibitors of class II HMG-CoA reductase from Enterococcus faecalis | 0.41% of 190,000 active | AID 1066 | purified E. faecalis HMGR, NADPH absorbance 340 nm kinetic | inhibition, % at 10 µM;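 active = inhibition above a set limit, the median over all tested compounds plus 3 SD, cut at about 9.5% in these data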;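 also: enzyme runs in reverse so mevalonate oxidation gives rising NADPH absorbance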
Numbers stand for hits; 0 = inactive; ? = inconclusive; - = no result shown; [ ] = another dose, or the depositor's remark. Most compounds without a hit are left out; they make up all but 1.9% or so of the library.

SMILES | p47phox inh | dFosB act | 14-3-3 Bad PPI | HMGR II inh
COc1cccc(NC(=O)c2ccc3c(c2)OCO3)c1 | - | 0 | - | -
Cc1cc(C(=O)COc2ccc(F)cc2Br)c(C)n1C | 0 | 0 | 0 | 9.6
O=C(Nc1nc(-c2ccc(Cl)cc2)cs1)c1cccnc1 | 0 | ? | 0 | 0
CCc1ccc2[nH]c(=O)c(CN(Cc3ccc(F)cc3)C(c3nnnn3CCN3CCOCC3)C(C)C)cc2c1 (stereo not drawn) | 0 | 0 | 0 | 0
O=c1oc2ccccc2c(NC2CCCCC2)c1NS(=O)(=O)c1ccc(Br)cc1 | - | 0 | - | -
COc1ccc(OC)c2c1C(=O)C(Cl)=C(Cl)C2=O | 90.3 | 0 | 0 | -
C/C=C(/C)C(=O)Nc1cccc(C2=NOC3(C2)C[C@H](C(N)=O)N(C(=O)c2ccc(Cl)cc2)C3)c1 (stereo partly drawn) | 42.3 | 0 | 0 | -
CCCOc1ccc2ccccc2c1/C=C1\SC(=O)NC1=O | - | 0 | - | -
c1csc(-c2nnc(N3CCCCCC3)c3ccccc23)c1 | 0 | 0 | 0 | 0
COc1ccccc1/C=C/C=N/N1CCN(Cc2ccc(Cl)cc2)CC1 | 0 | 0 | 74 | 0
COc1cccc(C(=O)N2CCN(Cc3ccccc3C(F)(F)F)CC2)c1 | 0 | 0 | 74.0 | 0
COC(=O)c1ccc(C(=O)Nc2ccc3nc(-c4ccncc4)[nH]c3c2)cc1 | - | 43.9 | - | -
CS(=O)(=O)c1cnc(-c2ccccc2)nc1-c1ccc(Cl)c(Cl)c1 | 0 | 0 | 72.7 | 0
Cc1cc(=O)oc2cc(OCC(=O)Nc3cccc(S(=O)(=O)N(C)C)c3)ccc12 | 31 | 0 | 0 | 0
CCOC(=O)c1c(CN2CCOCC2)oc2ccc(OC)cc12 | 0 | 0 | 78.9 | 0
COC(=O)C(C)n1cnc2c(nnn2-c2ccc(C)cc2)c1=O (stereo not drawn) | - | 0 | - | -
CCOC(=O)C1=C(c2ccccc2)OC(N)=C(C#N)C1c1ccc(Br)s1 (stereo not drawn) | 0 | 0 | 0 | 0
O=C(c1cccc(N2C(=O)C3C4C=CC(C4)C3C2=O)c1)N1CCCCCC1 (stereo not drawn) | 0 | 0 | 77 | 0
CC(=O)OCc1c(C(F)(F)F)nn(C)c1SCc1ccc(Cl)cc1 | 0 | 0 | 141[fluorescence artefact?] | 0
O=c1[nH]c(CSc2ncc(C(F)(F)F)cc2Cl)nc2cc(C(F)(F)F)ccc12 | 0 | 0 | 0 | -
Cc1ccc(Cl)c(OCCCCN(C)Cc2ccccc2)c1 | 0 | 0 | 77 | 0
CCC(C)(C)n1nnnc1C(c1ccc(O)c(OC)c1)N1CCc2ccccc2C1 (stereo not drawn) | 0 | 0 | 82.2 | 0
CS(=O)(=O)Nc1ccccc1C(=O)Nc1cccc(Cl)c1 | 0 | 0 | 77 | 0
CCOc1ccc(Nc2nc(N)c([N+](=O)[O-])c(NCc3ccccc3)n2)cc1 | 0 | ? | 0 | -
Cc1cccc(OCCn2c(=S)[nH]c3ccccc32)c1 | 0 | 0 | 0 | 11.3
SMILES | p47phox inh | dFosB act | 14-3-3 Bad PPI | HMGR II inh
COc1ccc(NC(=O)Cn2nnc(C(=O)NCc3ccc4c(c3)OCO4)c2N)cc1 | 0 | 0 | 0 | 0
Cc1cccn2c(=O)c3cc(C(=O)NC4CCCCC4)c(=N)n(Cc4ccccc4)c3nc12 | - | 43.1 | - | -
O=C(NCCCN1CCCCCC1)c1ccc(CS(=O)(=O)Cc2ccccc2F)o1 | 89 | 0 | 0 | 0
O=C(O)COc1ccccc1C(Nc1cccnc1)c1cc(Cl)c2cccnc2c1O (stereo not drawn) | 0 | 0 | 0 | 0
CCOc1ccc(NC(=O)C23CC4CC(C2)CC(c2ccccc2)(C4)C3)cc1 | 0 | 0 | 0 | 0
Cc1cc(C)n(CC(O)Cn2c3ccc(Br)cc3c3cc(Br)ccc32)c(=O)n1 (stereo not drawn) | 0 | 20 | 0 | 0
COc1ccc(CCn2c(C)cc3c(c2=O)C(c2ccc4c(c2)OCO4)C(C#N)=C(N)O3)cc1OC (stereo not drawn) | 0 | 51 | 0 | 0
NC(=O)C1CCN(CC(=O)NC2CCCc3ccccc32)CC1 (stereo not drawn) | 0 | 0 | 0 | 0
Cn1c(C(=O)N2CCN(c3ccc([N+](=O)[O-])cc3)CC2)cc2c(=O)[nH]c3ccccc3c21 | 0 | 22.9 | 0 | 0
Cc1cccc(N(Cc2ccccc2F)S(C)(=O)=O)c1 | 0 | 0 | 0 | 0
CCc1ccc(-c2nc(SCC(=O)c3c(N)n(C)c(=O)n(C)c3=O)n[nH]2)cc1 | - | 0 | - | -
COc1ccc(C(=O)NC(=O)COC(=O)c2ccc3ncsc3c2)cc1 | 0 | - | 78 | 0
COc1cccc(C(=O)Nc2nnc(-c3ccccc3)s2)c1 | - | 0 | - | -
COc1ccc(C(Nc2ccccn2)c2c(NC(=O)c3ccco3)sc(C)c2C)cc1 (stereo not drawn) | 0 | 0 | 0 | 0
COc1ccccc1NC(=O)Cn1cnc2sc(C(=O)Nc3cc(OC)c(OC)c(OC)c3)c(C)c2c1=O | - | 0 | - | -
Cn1c(/C(C#N)=N/O)nc2ccccc21 | 0 | 0 | 0 | 11
O=C(Nc1ccc2oc(-c3ccncc3)nc2c1)c1c(F)c(F)c(F)c(F)c1F | 0 | 0 | 0 | 0
CCOCCCNC(=S)N1CCN(Cc2ccc3c(c2)OCO3)CC1 | 0 | 0 | 95 | 0
Cc1cc(C(=O)COc2ccc(F)cc2Br)c(C)n1C1CC1 | - | 0 | - | -
N#CCCN/N=C(/Cc1nc2ccccc2[nH]1)c1ccc(Cl)cc1 | 0 | - | 0 | 9.9
CCOCc1nnc(NC(=O)c2cc(OC)c(OC)c(OC)c2)s1 | 0 | 0 | 0 | 0
COc1ccc(-c2nnc(-c3cc4c(ccc5ccccc54)oc3=O)o2)cc1 | 31.6 | 0 | 71.8 | 0
CC(C)C(=O)Nc1ccc(NC(=O)c2cc3ccccc3o2)cc1 | 0 | 0 | 0 | 0
O=C(CSc1nnc(-c2ccc3c(c2)OCO3)o1)Nc1ncc(Cl)cc1Cl | 0 | 0 | 0 | 0
CC(=O)N(C)c1nc(N)n(-c2ccccc2)n1 | 0 | 0 | 0 | 16
SMILES | p47phox inh | dFosB act | 14-3-3 Bad PPI | HMGR II inh
O=c1cc(-c2ccc([N+](=O)[O-])cc2)nc2cc(-c3ccc(Cl)cc3)[nH]n12 | 0 | - | 89[fluorescence artefact?] | 0
CCOC(=O)C1CCN(C(=O)c2ccc3c(=O)n4nc(Nc5cc(C)ccc5C)sc4nc3c2)CC1 | - | 0 | - | -
Cc1ccc(-n2c(SCC(=O)N(C)C3CCS(=O)(=O)C3)nc3ccccc3c2=O)cc1 (stereo not drawn) | 0 | 0 | 0 | 18
COc1ccc(C(=O)NC(=S)Nc2ccc(CN3CCOCC3)cc2)cc1OC | 0 | - | 0 | -
O=C(NC1CCCC1)c1cccc(S(=O)(=O)N2CCCCC2)c1 | 0 | 0 | 0 | 0
CCCc1cc(=O)n2[nH]c(-c3ccc(Cl)cc3)cc2n1 | - | 0 | - | -
O=C(CN1C(=O)/C(=C/c2ccc(F)cc2)SC1=S)NC1C=CS(=O)(=O)C1 (stereo not drawn) | - | 26.1 | - | -
Cc1cc(C)c2c(=O)n(CC(=O)Nc3ccc(Br)c(C)c3)sc2n1 | 0 | 0 | 0 | -
Cc1cc(=O)c2ccc3ccccc3c2[nH]1 | 0 | 0 | 0 | 0
O=C(c1ccc2c(c1)OCO2)C1CCCN(Cc2c(F)ccc(F)c2F)C1 (stereo not drawn) | - | 0 | - | -
O=C(O)c1cccc(N2C(=O)/C(=C/c3ccc(SCc4ccc(Cl)cc4)o3)SC2=S)c1 | 0 | 0 | 85 | 0
Cc1cccc2cc(CN(CCCN3CCOCC3)Cc3nnnn3C(C)(C)C)c(=O)[nH]c12 | 0 | 0 | 0 | 0
Cc1ccc(S(=O)(=O)NCCC(=O)OCC(=O)Nc2ccccc2Cl)cc1 | 33.0 | 0 | 0 | 0
CC1=CC(=C(C#N)C#N)C=C(C)N1CCN1CCN(C(=O)Nc2ccc(Cl)c(Cl)c2)CC1 | 0 | 50 | 0 | 0
COc1cc2oc(-c3ccc(O)cc3)cc(=O)c2c(O)c1OC | 41.0 | 0 | 0 | -
Cc1ccccc1C(=O)Nc1ccc2c(C#N)c3nc4ccccc4nc3n2c1 | 34 | 0 | 89[fluorescence artefact?] | 0
COc1cc(CN2CCN(Cc3ccccc3C(F)(F)F)CC2)cc(OC)c1OC | - | 0 | - | -
COc1cc(C2c3cc4c(cc3OC(Nc3ccc(C(=O)O)cc3)C2C)OCO4)cc(OC)c1OC (stereo not drawn) | - | 0 | - | -
CCCC(c1nnnn1Cc1ccco1)N1CCC(C(N)=O)CC1 (stereo not drawn) | 0 | 0 | 71.2 | 0

Compound activity: PubChem, several laboratories
